# Experimental data published in PMC11062922 (Nature Chemical Biology, 2023).
# Read-outs that look alike come from different tables or passages of the source.
# What was measured:
# Parameters in all cases: species or system human, MV4-11 + K-562 + COLO205 + SK-N-BE2 + OVCAR-8
# ABL2 = conditions: read-out: apparent Kd, n = 1
# ACVR1B = conditions: read-out: apparent Kd, n = 1
# AURKB = conditions: read-out: apparent Kd; compound concentrations: 100 nM and 1000 nM (sheet 'Samples'), CATDS: 5.1927798123429401E-3; n = 1
# BTK = conditions: read-out: apparent Kd, n = 1
# BUB1 = conditions: read-out: apparent Kd, compound concentrations: 100 nM and 1000 nM (sheet 'Samples'), n = 1
# CIT = conditions: read-out: apparent Kd, compound concentrations: 100 nM and 1000 nM (sheet 'Samples'), n = 1
# EPHB1 = conditions: read-out: apparent Kd, n = 1
# IRAK3 = conditions: read-out: apparent Kd; compound concentrations: 100 nM and 1000 nM (sheet 'Samples'), CATDS: 5.6966714044827602E-3; n = 1
# MAP3K11 = conditions: read-out: apparent Kd, n = 1
# MAPK14 = conditions: read-out: apparent Kd, n = 1
# MARK2 = conditions: read-out: apparent Kd, compound concentrations: 100 nM and 1000 nM (sheet 'Samples'), n = 1
# PIK3CD = conditions: read-out: apparent Kd; compound concentrations: 100 nM and 1000 nM (sheet 'Samples'), CATDS: 4.6666042012861897E-2; n = 1
# PKN2 = conditions: read-out: apparent Kd, n = 1
# PRKCA = conditions: read-out: apparent Kd, n = 1
# RPS6KA3 = conditions: read-out: apparent Kd; compound concentrations: 100 nM and 1000 nM (sheet 'Samples'), CATDS: 4.3523145160936898E-3; n = 1
# RPS6KB1 = conditions: read-out: apparent Kd; compound concentrations: 100 nM and 1000 nM (sheet 'Samples'), CATDS: 4.5805386510862304E-3; n = 1
# TTK = conditions: read-out: apparent Kd; compound concentrations: 100 nM and 1000 nM (sheet 'Samples'), CATDS: 3.8760622756019202E-3; n = 1
# PAK6 = conditions: read-out: apparent Kd, n = 1
# LCK = conditions: read-out: apparent Kd; compound concentrations:100 nM and 1000 nM (sheet 'Samples'); n = 1
# [1] = compound concentrations:100 nM and 1000 nM (sheet 'Samples')
compound,measurement,setting,value
Cn1ncc2c(N)ncnc21 [SKF-18267],potency estimated from few doses,"ABL2; compound concentrations: 100 nM and 1000 nM (sheet 'Samples'), CATDS: 5.0197498438992799E-3",808 nM
same,potency estimated from few doses,"ACVR1B; compound concentrations: 100 nM and 1000 nM (sheet 'Samples'), CATDS: 5.9618595467290699E-3",587 nM
same,potency estimated from few doses,AURKB,756 nM
same,potency estimated from few doses,"BTK; compound concentrations: 100 nM and 1000 nM (sheet 'Samples'), CATDS: 5.3280284172791698E-3",720 nM
same,potency estimated from few doses,BUB1; CATDS: 3.8134095637251098E-3,1510 nM
same,potency estimated from few doses,CIT; CATDS: 4.0396253783402704E-3,1300 nM
same,potency estimated from few doses,"EPHB1; compound concentrations: 100 nM and 1000 nM (sheet 'Samples'), CATDS: 5.0582838235080502E-3",796 nM
same,potency estimated from few doses,IRAK3,636 nM
same,potency estimated from few doses,"MAP3K11; compound concentrations: 100 nM and 1000 nM (sheet 'Samples'), CATDS: 4.0610212954189503E-3",1290 nM
same,potency estimated from few doses,"MAPK14; compound concentrations: 100 nM and 1000 nM (sheet 'Samples'), CATDS: 5.3577076045461004E-3",712 nM
same,potency estimated from few doses,MARK2; CATDS: 3.8405596428901902E-3,1490 nM
same,potency estimated from few doses,PIK3CD,40.8 nM
same,potency estimated from few doses,"PKN2; compound concentrations: 100 nM and 1000 nM (sheet 'Samples'), CATDS: 4.0047157593236004E-3",1330 nM
same,potency estimated from few doses,"PRKCA; compound concentrations: 100 nM and 1000 nM (sheet 'Samples'), CATDS: 3.58231732022705E-3",1810 nM
same,potency estimated from few doses,RPS6KA3,1090 nM
same,potency estimated from few doses,RPS6KB1,976 nM
same,potency estimated from few doses,TTK,1450 nM
CCn1c(-c2nonc2N)nc2c(C#CC(C)(C)O)nc(OC[C@@H](N)c3ccccc3)cc21 [GSK938890A],potency estimated from few doses,"PAK6; compound concentrations: 100 nM and 1000 nM (sheet 'Samples'), CATDS: 9.3701498593083701E-2",129 nM
Cl.ON=C1CCc2cc(-c3nc(C4CCNCC4)[nH]c3-c3ccncc3)ccc21 [SB-614067-R],potency estimated from few doses,ACVR1B; [1],846 nM
same,potency estimated from few doses,MAPK14; [1],1160 nM
COc1cccc2c(-c3ccncc3)c(-c3ccc(F)cc3)nn12 [GW468513X],potency estimated from few doses,"ACVR1B; compound concentrations: 100 nM and 1000 nM (sheet 'Samples'), CATDS: 0.110012792882782",83.3 nM
same,potency estimated from few doses,BUB1; CATDS: 4.5362878745682803E-2,739 nM
same,potency estimated from few doses,CIT; CATDS: 4.9718513038834899E-2,539 nM
same,potency estimated from few doses,"MAPK14; compound concentrations: 100 nM and 1000 nM (sheet 'Samples'), CATDS: 0.16592681304069401",42.8 nM
CN(c1ccc(NC(=O)N2CCN(CCCN3CCOCC3)CC2)cc1)c1ccnc(Nc2ccc(CS(C)(=O)=O)cc2)n1.Cl [GW830899A],potency estimated from few doses,"MAP3K11; compound concentrations: 100 nM and 1000 nM (sheet 'Samples'), CATDS: 1.83131031951747E-2",1980 nM
same,potency estimated from few doses,"MAPK14; compound concentrations: 100 nM and 1000 nM (sheet 'Samples'), CATDS: 2.4950407737396499E-2",905 nM
same,potency estimated from few doses,MARK2; CATDS: 1.9891178500976402E-2,1550 nM
Fc1ccc(-c2c(-c3ccncc3)[nH]c3cccnc23)cc1 [RO1153853-000],potency estimated from few doses,"ACVR1B; compound concentrations: 100 nM and 1000 nM (sheet 'Samples'), CATDS: 6.54692284622726E-2",700 nM
same,potency estimated from few doses,BUB1; CATDS: 4.9666048128405298E-2,1690 nM
same,potency estimated from few doses,CIT; CATDS: 4.9233992215081297E-2,1750 nM
same,potency estimated from few doses,"MAPK14; compound concentrations: 100 nM and 1000 nM (sheet 'Samples'), CATDS: 9.4137479402045199E-2",308 nM
NCCNS(=O)(=O)c1ccc(-c2ccnc3[nH]ccc23)cc1 [GSK977617A],potency estimated from few doses,ABL2; [1],277 nM
same,potency estimated from few doses,BTK; [1],642 nM
same,potency estimated from few doses,EPHB1; [1],463 nM
same,potency estimated from few doses,LCK,515 nM
same,potency estimated from few doses,MAP3K11; [1],1370 nM
same,potency estimated from few doses,PAK6; [1],1310 nM
same,potency estimated from few doses,PKN2; [1],1190 nM
same,potency estimated from few doses,PRKCA; [1],1270 nM
